Assay outcomes deposited in PubChem by National Center for Advancing Translational Sciences (NCATS).
Only a selection was taken, and hits are over-represented in it overall.
TDP1 cell noCPT: qHTS for Inhibitors of human tyrosyl-DNA phosphodiesterase 1 (TDP1): qHTS in cells in absence of CPT. Potency, µM (series often up to 46.2 µM), usual class: inhibitors. DT40 Tdp1-/- hTDP1 cells, no CPT, ATP luminescence, 48 h. hit rate 15% among 420,000; note: nearly all actives have a fitted effect of over 55% in size
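Seeded 400 DT40-hTDP1 cells/well (vehicle DMSO, no 20 nM CPT); pinned compounds; ≥48 hr at 37 °C; CellTiter-Glo luminescence as viability measure.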
12-LOX inh: Primary qHTS assay for inhibitors of human arachidonate 12S-lipoxygenase (ALOX12): Round 2. Polyunsaturated fatty acid lipoxygenase ALOX12 (Homo sapiens), P18054. purified 12hLO, xylenol orange hydroperoxide absorbance. Potency, µM (highest dose often 108 µM), actives largely listed as inhibitors. hit rate 1.1% among 580,000. AID 1671190, 2021
Target sequence (P18054 whole entry, looked up): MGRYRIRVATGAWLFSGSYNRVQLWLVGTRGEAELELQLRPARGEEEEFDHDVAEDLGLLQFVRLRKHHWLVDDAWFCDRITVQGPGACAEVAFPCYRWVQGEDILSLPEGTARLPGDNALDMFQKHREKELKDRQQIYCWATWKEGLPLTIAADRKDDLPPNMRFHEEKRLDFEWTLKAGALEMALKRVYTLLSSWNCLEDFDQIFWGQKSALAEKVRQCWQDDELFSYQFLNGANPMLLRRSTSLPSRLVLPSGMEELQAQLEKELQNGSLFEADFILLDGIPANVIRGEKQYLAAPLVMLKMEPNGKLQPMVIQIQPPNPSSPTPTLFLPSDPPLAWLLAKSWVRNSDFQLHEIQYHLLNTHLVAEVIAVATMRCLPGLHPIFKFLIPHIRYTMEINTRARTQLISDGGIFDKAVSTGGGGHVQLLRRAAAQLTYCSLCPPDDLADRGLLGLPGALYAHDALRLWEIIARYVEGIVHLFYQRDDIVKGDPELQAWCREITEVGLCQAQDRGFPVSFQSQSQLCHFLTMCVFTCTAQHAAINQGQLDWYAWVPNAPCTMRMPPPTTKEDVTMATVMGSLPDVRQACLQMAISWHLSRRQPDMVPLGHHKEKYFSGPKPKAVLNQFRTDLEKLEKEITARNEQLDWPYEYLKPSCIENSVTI
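Purified human 12hLO at 150 nM in 25 mM Hepes, 0.01% Triton X-100, pH 7.0, preincubated 15 min at room temperature with compound. Reaction started with 40 uM arachidonic acid, 30 min at room temperature. Hydroperoxide measured by Fe-xylenol orange, 573/405 nm absorbance ratio.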
HT1080-NT tox: qHTS for induction of synthetic lethality in tumor cells producing 2HG: qHTS for the HT-1080-NT fibrosarcoma cell line. HT-1080-NT fibrosarcoma viability, CellTiter-Glo ATP luminescence, 48 h. Potency, µM (doses to about 46.1 µM), hits mostly cytotoxic. hit rate 1.6% among 360,000. AID 686970, 2013;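 note: NT is the 2HG producing partner of a matched IDH1 knockdown line; nearly all actives have a fitted effect of over 55% in size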
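Toxicity toward the 2HG-producing NT line was scored as %Activity, normalised to DMSO and no-cell wells, from CellTiter-Glo luminescence after 48 hours' treatment.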
IL1B secr inh: qHTS for Inhibitors of Inflammasome Signaling: IL-1-beta AlphaLISA Primary Screen; THP-1 LPS/ATP IL-1B secretion, AlphaLISA, 16 h; hits give low values; activity change, % at 57.5 µM; hit rate 4.7% among 360,000; in the data active = activity change below about -50%; inconclusive = mostly about -30% to -49%
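Secreted IL-1B measured by AlphaLISA bead assay after 16 h compound exposure of THP-1 cells; compounds (final up to 57.5 uM) added 1 h before LPS (250 ng/mL) and ATP (1.25 mM) stimulation; lower signal means less secretion.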
HT1080 IDH1KD tx: qHTS for induction of synthetic lethality in tumor cells producing 2HG: qHTS for the HT-1080-IDH1KD cell line; Potency, µM (series often up to 46.1 µM), most hits filed as cytotoxic; hit rate 2% among 360,000; HT-1080 IDH1 knockdown viability, ATP luminescence, 48 h
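Viability of IDH1-knockdown HT-1080 fibrosarcoma cells was assessed by CellTiter-Glo after 48 h at 37 °C with titrated compound; concentration-effect curves were classified by fit quality and response size.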
DT40 TDP1 CPT: qHTS for Inhibitors of human tyrosyl-DNA phosphodiesterase 1 (TDP1): qHTS in cells in presence of CPT. chicken DT40 Tdp1-/-;hTDP1 cells + 20 nM CPT, ATP luminescence, 48 h. Potency, µM (doses to about 46.2 µM), actives largely listed as inhibitors. AID 686979, 2013. hit rate 12% among 420,000; note: nearly all actives have a fitted effect of over 55% in size
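Chicken DT40 Tdp1-/- cells stably complemented with human TDP1 were seeded at 400 cells/well in medium containing 20 nM camptothecin, exposed to pin-transferred compounds, and grown at 37 °C for at least 48 hr. Viability was read as ATP luminescence.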
Numbers stand for hits; – = inactive; ? = inconclusive; · = no result given; ! = repeats disagree. Unless noted, calls come from the whole dose curve; as a rule, active = well fitted curve in the direction sought with a large enough effect; inconclusive = small, poorly fitted or top-dose-only effect, or another doubt; inactive = no such curve, though single readings can be large; an effect the other way counts as inactive or inconclusive.

SMILES | TDP1 cell noCPT | 12-LOX inh | HT1080-NT tox | IL1B secr inh | HT1080 IDH1KD tx | DT40 TDP1 CPT
COc1ccc(-c2nnc3n(CCc4ccccc4)c(=O)c4ccccc4n23)cc1OC | 23µM | – | – | ? | – | ?
O=C(NC1CCN(Cc2ccccc2)CC1)C1CCN(S(=O)(=O)c2ccccc2)CC1 | ? | – | – | – | – | –
Cc1cc(C)nc(NC(=NCCc2c[nH]c3ccccc23)NC(=O)Nc2ccc(Cl)cc2)n1 | 23µM | – | – | – | ? | 23µM
O=S(=O)(Nc1cccc(-c2cn3cccnc3n2)c1)c1ccc(-c2ccccc2)cc1 | 14.6µM | – | – | – | – | ?
S=c1nn[nH]c2ccccc12 | – | 32µM | – | – | – | –
Cc1ccc([N+](=O)[O-])c(OCCN2CCc3ccccc3C2)c1 | – | ? | – | – | – | –
CS(=O)(=O)c1ccc(C(=O)OCC(=O)N2CCN(CCC3CCCCC3)CC2)cc1[N+](=O)[O-] | · | – | · | · | · | ·
O=C(NCc1ccccc1)C(CCc1ccccc1)n1c(=O)c(-c2ccccc2)nc2ccccc21 (stereo unspecified) | 2.31µM | – | ? | – | ? | –
O=C(c1cncc(Br)c1)N1CCCC(Cc2nc(C3CCOCC3)no2)C1 (stereo unspecified) | · | – | · | · | · | ·
Cc1ccc(S(=O)(=O)c2nnn3c2nc(N2CCCC(C)C2)c2cc(Cl)ccc23)cc1C (stereo unspecified) | – | – | · | · | · | –
COc1ccc(C(=O)CC(C#N)c2ccc3c(c2)OCO3)cc1OC (stereo unspecified) | 20.6µM | ? | – | – | – | ?
CCOC(=O)CNC(=O)CNC(=O)c1ccc(OC(C)C)cc1 | – | – | – | – | – | –
CCOc1ccc(CCNC(=O)c2ccc3nc(N4CCC(C)CC4)sc3c2)cc1OCC | 5.17µM | – | · | · | · | 6.51µM
C=CCOc1ccccc1CN1CCC(Cc2ccccc2)CC1 | ? | ? | – | -86 | ? | ?
CCC1CN(C(=O)CCc2nc(Cc3ccccc3)no2)CCO1 (stereo unspecified) | · | – | · | · | · | ·
COc1ccc(N2CCCn3c2nc2c3c(=O)n(CCc3ccccc3)c(=O)n2C)cc1 | 15µM | – | – | – | – | ?
O=C(NCCc1ccc(F)cc1)Nc1ccc2c(c1)OCO2 | ? | – | – | ? | – | 18.4µM
N#Cc1ccc(COC(=O)c2ccc(N3CCCS3(=O)=O)cc2)cc1 | · | – | · | · | · | ·
CC(O)(CS(=O)(=O)Cc1ccc(Cl)cc1)C(=O)Nc1cccc(C(F)(F)F)c1 (stereo unspecified) | ? | 3.16µM | ? | – | 12.6µM | –
COc1ccc(C(=O)Nc2ccc(N3CCN(C)CC3)cc2)cc1OC | – | – | – | -81 | – | –
CCCc1ccc(OCc2nc(-c3ccc(NC(=O)c4ccco4)cc3)no2)cc1 | ? | – | ? | – | ? | ?
Cc1cccc(C(=O)N2CCN(S(=O)(=O)N3CCCCCC3)CC2)c1 | – | – | – | – | – | –
Cc1ccc(NC(=S)N(Cc2cccs2)Cc2cc3cccc(C)c3[nH]c2=O)cc1 | 12µM | – | – | – | – | 21µM
CCOC(=O)c1ccccc1NC(=O)CN1CCCN(Cc2ccccc2)S1(=O)=O | · | – | · | · | · | ·
COc1ccc(Cl)cc1NC(=O)CN(C)CC(=O)Nc1ccccc1C(F)(F)F | – | – | – | – | – | –
CN1CCN(c2cc(-c3ccccc3)nc3cc(-c4ccc(F)cc4)nn23)CC1 | 5.8µM | ? | – | -96.0 | – | 4.11µM
